Data published in the supplement of paper PMC9023506.
Where a name gives a salt, the structure may show the parent alone.

test system: Danio rerio larvae (5 dpf); assay: optomotor response to blue moving lines, difference vs DMSO (percentage points (treated minus DMSO)); higher = more of the behaviour than the DMSO vehicle control; settings: 10 µM; exposure time: 3 h pre-incubation + 3 h imaging
Description: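 5-dpf wild-type zebrafish larvae were imaged in 96-well plates. They were treated with 190 Tocris FDA-approved drugs at 10 µM (1 µl/ml DMSO) for 3 h before and 3 h during imaging at 28.5 °C, 48 larvae per drug. Automated image analysis gave % time moving and optomotor responses. Values are drug group mean minus DMSO vehicle mean (n=844), in percentage points, for 10 behaviours.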

| Compound | optomotor response to blue moving lines |
| --- | --- |
| CCOC(=O)N1CCC(=C2c3ccc(Cl)cc3CCc3cccnc32)CC1 [Loratidine] | 6.09 |
| Cn1nnc2c(C(N)=O)ncn2c1=O [Temozolomide] | 3.81 |
| CC(=O)O[C@]1(C(C)=O)CC[C@H]2[C@@H]3C=C(C)C4=CC(=O)CC[C@]4(C)[C@H]3CC[C@@]21C [Megestrol Acetate] | -7.55 |
| Cc1cccc(C)c1OCC(C)N (stereo not given) [Mexiletine hydrochloride] | 7.61 |
| Nc1nc(F)nc2c1ncn2[C@@H]1O[C@H](CO)[C@@H](O)[C@@H]1O [Fludarabine] | -12 |
| CCOC(=O)C1=C(C)NC(C)=C(C(=O)OC)C1c1cccc(Cl)c1Cl (stereo not given) [Felodipine] | -5.26 |
| CCOC(=O)[C@H](CCc1ccccc1)N[C@@H](C)C(=O)N1[C@H](C(=O)O)C[C@@H]2CCC[C@@H]21 [Ramipril] | 4.54 |
| CN1CCC[C@@H]1CCO[C@](C)(c1ccccc1)c1ccc(Cl)cc1 [Clemastine fumarate] | 22.4 |
| Clc1ccc(COC(Cn2ccnc2)c2ccc(Cl)cc2Cl)c(Cl)c1 (stereo not given) [Miconazole nitrate] | -7.42 |
| Cc1cc(C2CCCCC2)n(O)c(=O)c1 [Ciclopirox] | -8.77 |
| CCc1nc(N)nc(N)c1-c1ccc(Cl)cc1 [Pyrimethamine] | 15.9 |
| CN1CCN2c3ncccc3Cc3ccccc3C2C1 (stereo not given) [Mirtazapine] | -2.95 |
| Cc1ccccc1C(=O)Nc1ccc(C(=O)N2CCCC(O)c3cc(Cl)ccc32)c(C)c1 (stereo not given) [Tolvaptan] | -0.344 |
| CC1=Nc2ccc(Cl)cc2S(=O)(=O)N1 [Diazoxide] | 0.0367 |
| C#CCN[C@@H]1CCc2ccccc21 [Rasagiline mesylate] | 15.8 |
| CC(C)C(=O)OCC(=O)[C@@]12O[C@H](C3CCCCC3)O[C@@H]1C[C@H]1[C@@H]3CCC4=CC(=O)C=C[C@]4(C)[C@H]3[C@@H](O)C[C@@]12C [Ciclesonide] | -2.62 |
| NS(=O)(=O)Cc1noc2ccccc12 [Zonisamide] | 3.89 |
| NC(=O)OCC(COC(N)=O)c1ccccc1 [Felbamate] | -1.4 |
| Nc1nc(Cl)nc2c1ncn2[C@@H]1O[C@H](CO)[C@@H](O)[C@@H]1F [Clofarabine] | 4.47 |
| CNS(=O)(=O)Cc1ccc2[nH]cc(CCN(C)C)c2c1 [Sumatriptan succinate] | -3.13 |

| Compound | optomotor response to blue moving lines |
| --- | --- |
| NS(=O)(=O)c1cc2c(cc1Cl)NC(C1CC3C=CC1C3)NS2(=O)=O (stereo not given) [Cyclothiazide] | -7.83 |
| CC[C@H]1OC(=O)[C@H](C)[C@@H](O[C@H]2C[C@@](C)(OC)[C@@H](O)[C@H](C)O2)[C@H](C)[C@@H](O[C@@H]2O[C@H](C)C[C@H](N(C)C)[C@H]2O)[C@](C)(O)C[C@@H](C)CN(C)[C@H](C)[C@@H](O)[C@]1(C)O [Azithromycin] | -9.61 |
| CC(C)(C)NC(=O)[C@@H]1C[C@@H]2CCCC[C@@H]2CN1C[C@@H](O)[C@H](Cc1ccccc1)NC(=O)[C@H](CC(N)=O)NC(=O)c1ccc2ccccc2n1 [Saquinavir mesylate] | -2.78 |
| Cc1cn([C@H]2C=C[C@@H](CO)O2)c(=O)[nH]c1=O [Stavudine] | 10 |
| CN(C)C(=N)NC(=N)N [Metformin hydrochloride] | 22.6 |
| CN(CCOc1ccc(NS(C)(=O)=O)cc1)CCc1ccc(NS(C)(=O)=O)cc1 [Dofetilide] | -7.25 |
| Nc1cccc2c1CN(C1CCC(=O)NC1=O)C2=O (stereo not given) [Lenalidomide] | 3.02 |
| CC(=O)Oc1ccccc1C(=O)O [Aspirin] | 2.57 |
| COc1cc2nc(N3CCN(C(=O)c4ccco4)CC3)nc(N)c2cc1OC [Prazosin hydrochloride] | 0.0687 |
| Cc1cc2c(s1)Nc1ccccc1N=C2N1CCN(C)CC1 [Olanzapine] | 16 |
| CC(C)C(=O)Nc1ccc([N+](=O)[O-])c(C(F)(F)F)c1 [Flutamide] | -17.2 |
| Cc1ccc(N(CC2=NCCN2)c2cccc(O)c2)cc1 [Phentolamine Mesylate] | 16.3 |
| CN(C)CCc1c[nH]c2ccc(C[C@H]3COC(=O)N3)cc12 [Zolmitriptan] | 9.9 |
| Cc1ccc(O)c([C@H](CCN(C(C)C)C(C)C)c2ccccc2)c1 [Tolterodine L-tartrate] | 7.18 |
| CN(C)CCc1c[nH]c2ccc(Cn3cncn3)cc12 [Rizatriptan benzoate] | 3.13 |
| CCCCCOC(=O)Nc1nc(=O)n([C@@H]2O[C@H](C)[C@@H](O)[C@H]2O)cc1F [Capecitabine] | 16.5 |
| C[C@]12CC[C@@H]3c4ccc(O)cc4C[C@@H](CCCCCCCCC[S+]([O-])CCCC(F)(F)C(F)(F)F)[C@H]3[C@@H]1CC[C@@H]2O (stereo not given in full) | 6.07 |
| CC(=O)O[C@H]1C(=O)[C@@]2(C)[C@H]([C@H](OC(=O)c3ccccc3)[C@]3(O)C[C@H](OC(=O)[C@H](O)[C@@H](NC(=O)c4ccccc4)c4ccccc4)C(C)=C1C3(C)C)[C@]1(OC(C)=O)CO[C@@H]1C[C@@H]2O [Taxol] | -0.599 |
| C=CC(=O)N1CCC[C@@H](n2nc(-c3ccc(Oc4ccccc4)cc3)c3c(N)ncnc32)C1 [Ibrutinib] | 6.42 |
| CC(C)n1c(/C=C/C(O)CC(O)CC(=O)O)c(-c2ccc(F)cc2)c2ccccc21 (stereo not given) [Fluvastatin sodium] | -4.94 |
